Drawing on PubChem BioAssay AID372 (MTDP, 2006), this text covers inhibition for 91 molecules.

The campaign covered roughly 100,000 compounds. About 770 (0.77%) were called active. Cut-off read from the data, not from the text of the source: active = inhibition above about 50%; inactive = the rest. The sample as a whole holds a higher share of actives than the screen did.

This experiment concerns the target Gag-Pol polyprotein (Human immunodeficiency virus type 1 group M subtype B (isolate HXB2)) (UniProt P04585). The experiment can be described thus: RNase H inhibition, HIV 1 Gag Pol polyprotein, FRET biochemical assay, screening (AID 372). The settings on record: HIV-1 RT RNase H, FRET RNA/DNA substrate fluorescence; at 10 µM; stronger effect = higher value.
In general, inhibition refers to the share of the control response that was lost under treatment. Regarding `O=C(COc1ccc(Br)cc1Cl)Nc1cc(Cl)ccc1Cl`, the inhibition was 8% (inactive). As for `CC(C)(C)C1(O)CC(C(F)(F)F)=NN1C(=O)c1ccc([N+](=O)[O-])cc1` (stereo unspecified), the figure is 18% (inactive); as for `COc1ccc(Br)cc1/C=C/C(=O)Nc1ccc(O)c(-c2nc3ccccc3o2)c1`, 14% (inactive); as for `O=C(Nc1ccc(Cl)c(Cl)c1)OCCOc1cccc(Br)c1`, 44% (inactive). Then `O=c1c2cc([N+](=O)[O-])ccc2[nH]c2c1[nH]c1ccccc12`, with 33% (inactive).

For the molecule `O=C(O/N=C/c1ccc([N+](=O)[O-])cc1)c1cccs1`, the inhibition is 1% (inactive). As for `C#CCSc1nc(C)cc(C)c1C#N`, the figure is 13% (inactive); as for `O=C(Nc1ccc2nn(-c3ccc(F)cc3)nc2c1)c1ccc([N+](=O)[O-])cc1`, 16% (inactive); as for `Cc1ccc(N(CC(=O)O)S(=O)(=O)c2ccccc2)cc1Cl`, 4% (inactive).

Turning to `CCOc1ccc(-n2c(O)c(C3=c4cc(Br)ccc4=NC3=O)sc2=S)cc1`, the inhibition was 9% (inactive). For the molecule `O=C(Nc1ncc(S(=O)(=O)c2ccc([N+](=O)[O-])cc2)s1)c1ccc(Cl)cc1Cl`, the inhibition is 6% (inactive). As for `CCOc1ccc(/C=C2\SC(=NCc3ccccc3)N(Cc3ccccc3)C2=O)cc1`, the figure is 0% (inactive). Regarding `COc1ccc(N2C(=O)/C(=C/c3cccn3-c3ccc(Br)cc3)C(=O)NC2=S)cc1`, the inhibition is 29% (inactive). As for `CCOc1ccc(N2C(=O)NC(=O)/C(=C\c3ccc(Sc4ccccc4)o3)C2=O)cc1`, the figure is 15% (inactive); as for `O=C(/C=C/c1ccco1)/C=C/c1ccc(-c2ccc(Cl)c(Cl)c2)o1`, 52% (active).

As to `O=C(Nc1nc(-c2ccc(Br)cc2)cs1)c1ccc([N+](=O)[O-])cc1`, the inhibition is 37% (inactive). Then `Fc1ccc(-c2nnc(-c3ccc(Br)o3)o2)cc1`, with 6% (inactive); and `CC1=C(C(=O)Nc2ccc(Br)cc2)C(c2ccc(C)cc2)NC(=S)N1` (stereo unspecified), with 57% (active); and `COc1cc(/C=N/NC(=O)COc2ccc(Cl)cc2Br)cc(Br)c1O`, with 24% (inactive).

`O=C(/C(=C/c1ccccc1)c1nc2ccccc2[nH]1)c1ccccc1`: the inhibition was 6% (inactive). As for `COc1ccc(/C=C2\SC(N)=NC2=O)cc1OC(=O)c1cccc2ccccc12`, the figure is 53% (active); as for `O=[N+]([O-])c1ccc(N2CCCC2)c(C(F)(F)F)c1`, 21% (inactive); as for `C=CCN1C(=O)/C(=C/c2cc([N+](=O)[O-])ccc2OC)SC1=S`, 3% (inactive). Then `Nc1ccc(-c2ccc(N3C(=O)c4cccc5c(C(=O)c6ccccc6)ccc(c45)C3=O)cc2)cc1`, with 51% (active); and `O=C(Nc1ccc(F)c(Cl)c1)c1ccncc1`, with 7% (inactive). `O=C1S/C(=C/c2cccc(Br)c2)C(=O)N1c1ccccc1`: the inhibition was 12% (inactive). Then `CCOc1cc(C(=S)N2CCCCC2)cc(I)c1O`, with 59% (active). Then `Cc1ccc(C)c(OCCOc2ccc(Cl)cc2/C=C2\SC(=S)NC2=O)c1`, with 63% (active); and `CCOc1ccccc1NC(=O)CSCc1ccc(Cl)cc1Cl`, with 48% (inactive). As for `O=C(O)c1cc(Br)ccc1N=Cc1ccc2c(c1)OCO2`, the figure is 8% (inactive); as for `Cn1c2ccccc2c2nnc(SCCN3CCOCC3)nc21`, 0% (inactive).

For `Cc1ccc(Oc2ccc3noc4c3c2C(=O)c2ccccc2-4)cc1`, the inhibition is 8% (inactive). As for `O=C(Nc1ccc2oc(-c3ccccc3F)nc2c1)C(Cl)(Cl)Cl`, the figure is 8% (inactive); as for `CCOC(=O)c1c(NC(=O)c2ccc3c(c2)OCCO3)sc2c1CCCC2`, 5% (inactive). Then `COc1ccc(C(=O)NC(=S)Nc2ccc(-c3nc4cc(C)ccc4o3)cc2)cc1Br`, with 21% (inactive); and `CCCCNCCCCOc1ccccc1C(C)(C)C`, with 8% (inactive).

Consider `O=C(Nc1ncccc1Cl)C1CCCO1` (stereo unspecified), for which the inhibition is 18% (inactive). As to `O=C(Cc1ccccc1)Nc1ccc(C(=O)Nc2ccc(Cl)cc2Cl)cc1`, the inhibition is 59% (active). `CCOC(=O)c1c(NC(=O)c2cc(OC)c(OC)c(OC)c2)sc(C(=O)Nc2ccc(OC)cc2OC)c1C`: the inhibition is 15% (inactive). Regarding `O=C1NC(=S)N(c2ccc(Cl)cc2)C(=O)/C1=C\c1ccc(Cl)s1`, the inhibition is 8% (inactive). Then `NC(=O)N=Nc1c(O)[nH]c2ccc(I)cc12`, with 5% (inactive).

Regarding `Cc1ccc(C(=O)Nc2ccc(-c3nc4cc5ccccc5cc4[nH]3)cc2)cc1[N+](=O)[O-]`, the inhibition was 80% (active). Then `Cc1ccccc1OCCOC(=O)Nc1ccc(Cl)c(Cl)c1`, with 51% (active).

Regarding `O=C(/C=C/c1ccco1)/C=C/c1ccc(-c2ccc(Br)cc2)o1`, the inhibition is 33% (inactive).

For `CCOC(=O)c1cc(-c2ccccc2)sc1NC(=O)COc1ccccc1[N+](=O)[O-]`, the inhibition is 57% (active). As for `CC1=C(C#N)C(c2ccccc2C(F)(F)F)C2=C(CCCC2=O)N1` (stereo unspecified), the figure is 12% (inactive); as for `COc1ccc(-n2cccc2/C=C2\C(=O)NC(=S)N(c3ccc(Br)cc3)C2=O)cc1`, 32% (inactive); as for `O=C(Cn1c(NCCCO)nc2ccccc21)c1ccc(Br)s1`, 11% (inactive).

On to `O=C(Nc1ccccc1)c1c(NC(=S)Nc2ccccc2)sc2c1CCCC2`, for which the inhibition is 46% (inactive). Then `O=C(CSc1nc(O)cc(=O)[nH]1)C1CC1`, with 11% (inactive); and `S=C(Nc1cccc2ccccc12)N1CCN(C(c2ccccc2)c2ccccc2)CC1`, with 5% (inactive); and `Cc1oc2c(O)c(O)ccc2c(=O)c1-c1ccccc1Cl`, with 52% (active).

Regarding `Cc1cc2ncn(S(=O)(=O)c3cc([N+](=O)[O-])ccc3Cl)c2cc1C`, the inhibition is 57% (active). As for `COc1ccc(OC)c(/C=N/NC(=O)CSc2nc3ccccc3n2C)c1`, the figure is 20% (inactive); as for `O=c1[nH]c(=S)n(-c2ccccc2)c(O)c1/C=C1/C=CC=N1`, 11% (inactive); as for `COc1ccc(OC)c(/C=C2/SC(=O)N(CNc3ccc(Br)cc3C)C2=O)c1`, 5% (inactive).

With `N=C1/C(=C/c2ccc(-c3ccccc3Cl)o2)C(=O)N=C2SC(c3ccccc3)=NN12`, the inhibition is 56% (active). In the case of `O=C(Nc1cccc(Cl)c1Cl)c1ccc(-c2cccc(Cl)c2)o1`, the inhibition is 37% (inactive).

For the molecule `COc1ccc(S(=O)(=O)n2nnc3ccccc32)cc1OC`, the inhibition is 2% (inactive). On to `Cc1cccc(NC(=S)NC(=O)/C=C/c2ccccc2)c1`, for which the inhibition is 6% (inactive). `Cc1cc(OCC(=O)Nc2ccccn2)cc(C)c1Cl`: the inhibition was 2% (inactive). As for `O=C1NC(=O)C(=Cc2cn(-c3ccccc3)nc2-c2ccc(Br)cc2)C(=O)N1`, the figure is 59% (active); as for `O=C(O)c1ccc2c3c(cccc13)C(=O)N(c1ccccc1)C2=O`, 21% (inactive). For `C(=N/Nc1nc2ccccc2o1)/c1ccc(N2CCOCC2)cc1`, the inhibition is 20% (inactive).

`Cc1sc(NC(=O)COc2ccc(Cl)cc2Cl)c(C(N)=O)c1C`: the inhibition was 9% (inactive). Then `CCOc1ccc(N2C(=O)/C(=C/c3cc(Br)c(O)c(OC)c3)C(=O)NC2=S)cc1`, with 11% (inactive); and `COc1ccc(-c2nc3cc(NC(=O)COc4ccc([N+](=O)[O-])cc4)ccc3o2)cc1`, with 55% (active).

For the molecule `O=C(Nc1ccc(-c2nc3ccccc3o2)cc1)c1cccs1`, the inhibition is 5% (inactive). Then `COc1ccc(-n2nnnc2C(=Cc2ccc(N(C)C)cc2)c2nnnn2-c2ccc(OC)cc2)cc1`, with 9% (inactive); and `COc1cc(/C=C2\C(=O)N(c3nc(-c4ccc(Cl)cc4)cs3)N=C2C)cc(OC)c1OC`, with 45% (inactive); and `Cc1cccc(C)c1NC(=S)NC(=O)c1ccccc1`, with 7% (inactive). With `Cc1ccc(NC(=O)c2c(NC(=O)c3ccc([N+](=O)[O-])cc3)sc3c2CCCC3)cc1`, the inhibition is 0% (inactive). As for `COc1ccccc1C1NC(=O)NC(C)=C1C(=O)OC(C)C` (stereo unspecified), the figure is 8% (inactive). As for `CC(=O)C1=C(O)C(=O)N(Cc2ccccc2)C1c1ccc([N+](=O)[O-])cc1` (stereo unspecified), the figure is 12% (inactive). With `COc1ccc2oc(=O)c(-c3csc(NC(=O)/C=C\C(=O)O)n3)cc2c1`, the inhibition is 3% (inactive).

As to `CCN(CC)S(=O)(=O)c1ccc(-c2ccc(S(=O)(=O)N(CC)CC)cc2)cc1`, the inhibition was 11% (inactive). Regarding `CC(=O)c1cccc(NC(=O)CC2S/C(=N\N=C(/C)C(C)(C)C)NC2=O)c1` (stereo unspecified), the inhibition was 7% (inactive).

For the molecule `CCc1ccccc1NC(=O)c1nn2c(c1Cl)NC(c1ccc(C)cc1)CC2C(F)(F)F` (stereo unspecified), the inhibition was 9% (inactive). Then `COc1cc(/C=N/NC(=O)COc2ccc(C(C)(C)CC(C)(C)C)cc2[N+](=O)[O-])ccc1OC(=O)c1ccc([N+](=O)[O-])cc1`, with 28% (inactive); and `NC(=O)Cn1cc(/C=C2/C(=O)NC(=O)N(Cc3ccco3)C2=O)c2ccccc21`, with 0% (inactive); and `CCOC(=O)c1ccc(-c2ccc(/C=N/O)o2)cc1`, with 0% (inactive).

As for `CCOC(=O)c1sc(NC(=O)c2cc(Cl)ccc2OC)c(C(N)=O)c1C`, the inhibition was 2% (inactive). As for `CCOc1ccc(C(=O)NC(=S)Nc2ccc(Cl)cn2)cc1Cl`, the figure is 60% (active); as for `Cc1ccc(C(=O)N2N=C(c3ccc(Cl)cc3)CC2(O)C(F)(F)F)o1` (stereo unspecified), 20% (inactive).

With `COc1ccc(-n2c(C)cc(/C=C(\C#N)C(=O)Nc3ccccc3)c2C)cc1`, the inhibition was 11% (inactive). For `CCCOC(=O)C1=C(C)NC2=C(C(=O)CC(c3ccccc3)C2)C1c1ccccc1Br` (stereo unspecified), the inhibition is 58% (active).

Regarding `COc1ccc(/C=C2\SC(=S)N(c3cccc(F)c3)C2=O)cc1O`, the inhibition is 7% (inactive). As for `O=C(COc1ccccc1)Nc1ccc2oc(-c3ccc(Cl)cc3)nc2c1`, the figure is 49% (inactive); as for `CCOC(=O)c1cnn2c(C(F)(F)F)c3c(nc12)-c1ccccc1CC3`, 7% (inactive). As for `Cc1ccc(NC(=O)C(=O)NCc2ccc3c(c2)OCO3)cc1`, the figure is 4% (inactive); as for `O=C1C(Cl)=C(Nc2cccc(Cl)c2)C(=O)N1c1cc(Cl)ccc1Cl`, 0% (inactive).
